High-throughput results deposited in PubChem by National Center for Advancing Translational Sciences (NCATS).
A selection: hits, their analogues and other compounds. The true share with any hit is near 2.8%.
PMP22 txn: modulates PMP22 transcription in S16 Schwann cells. AID 1508649. hit rate 2% among 43,000. S16 Pmp22-F2sN Schwann cells, FLuc/NLuc coincidence luminescence, 24 h. Potency, µM (series often up to 57.5 µM), without a hit: at the highest dose activity change, negative = inhibition, actives largely listed as inhibitors; active = clear falling dose curves in both reporters; inconclusive = both reporters move, but less clearly or upward; inactive = either reporter flat; the % is the NLuc reporter signal; note: potency is the fitted concentration of half-maximal effect; % is set by controls: 0 for no effect and ±100 for the full control effect
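Reporter cells (S16 Pmp22-F2sN, 500–1,000 per well) exposed to compounds for 24 h, 37C, 5% CO2; lysis with FLuc read after 10 min, then Stop&Glo and NLuc read after 10 min.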
pS6 MEF inh: inhibitors of mTORC1 signaling in Tsc2-/- p53-/- MEF cells | Potency, µM (series often up to 38.3 µM), for the others: top-dose activity change, negative = inhibition, most hits filed as inhibitors | Tsc2-/- p53-/- MEF, phospho-rpS6 immunofluorescence/PI, 24 h | hit rate 0.78% among 44,000;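 note: potency is the fitted concentration of half-maximal effect; plate controls were DMSO for no effect and rapamycin for full effect; nearly all actives have a fitted effect of over 50% in size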
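Compounds act on Tsc2-/-, p53-/- fibroblasts carrying an empty vector for 24 h before fixation and dual staining for phospho-S6 and DNA (propidium iodide). Values are percentages of cells above a rapamycin-defined pS6/PI threshold.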
TSG101-PTAP inh: inhibitors of HIV-1 PTAP binding to human TSG101, validation. 44,000 tested, under 10 active. Fluorescence polarization, FITC-PTAP peptide/Tsg101, 20 min. Potency, µM (doses to about 115 µM), actives largely listed as inhibitors; note: potency is the fitted concentration of half-maximal effect; 0% is about no effect
Target sequence (Q99816 whole entry, looked up): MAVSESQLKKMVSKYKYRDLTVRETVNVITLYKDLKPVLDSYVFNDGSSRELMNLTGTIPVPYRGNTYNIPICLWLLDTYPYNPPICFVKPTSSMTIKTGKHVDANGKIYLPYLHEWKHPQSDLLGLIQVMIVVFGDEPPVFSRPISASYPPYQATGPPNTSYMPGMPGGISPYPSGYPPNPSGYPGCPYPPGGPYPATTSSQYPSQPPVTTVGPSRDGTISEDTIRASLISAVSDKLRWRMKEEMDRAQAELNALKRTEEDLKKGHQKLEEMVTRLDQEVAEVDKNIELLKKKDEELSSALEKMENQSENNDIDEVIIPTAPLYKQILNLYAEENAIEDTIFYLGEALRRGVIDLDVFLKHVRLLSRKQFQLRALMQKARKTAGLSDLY
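The Tsg101 binding domain, at 10 uM final, is mixed with compound and a FITC peptide bearing the PTAP motif (50 nM final). After 20 min at r.t., polarization is measured; actives defined by CRC class, efficacy cut-off 60% inhibition.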
GALK inhibitor: inhibits human galactokinase | P51570 | recombinant GALK, Kinase-Glo ATP luminescence, 1 h | Potency, µM (top dose mostly 57.5 µM), for inactives: top-dose activity, negative = inhibition, hits mostly inhibitors | 44,000 tested, under 10 active | AID 1347072;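 note: plate controls were full GALK reaction for no effect and reaction lacking GALK for full effect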
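Luminescent ATP-depletion readout (Kinase-Glo Plus) after 1 h room-temperature incubation of human GALK (5 nM) with galactose 100 µM and ATP 35 µM, pH 8.0 HEPES/Mg2+ buffer; compounds tested in qHTS format.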
S16 viability: cytotoxicity in S16 Pmp22-F2sN Schwann cells | hit rate 0.48% among 43,000 | Potency, µM (doses to about 57.5 µM), inactives show at the top dose activity change, negative = cytotoxicity, actives largely listed as cytotoxic | S16 Pmp22-F2sN Schwann cells viability, CellTiter-Glo, 24 h; note: potency is the fitted concentration of half-maximal effect; % is set by controls: 0 for no effect and ±100 for the full control effect; nearly all actives have a fitted effect of over 65% in size
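Luminescence from CellTiter-Glo, read by CCD camera after a 15 min room-temperature incubation, served as the viability signal. Reporter Schwann cells (S16 Pmp22-F2sN) had been treated with pin-transferred compounds for 24 h at 37C.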
NLuc sat counter: inhibits NanoLuc at saturating substrate, PMP22 counter-screen; hit rate 4% among 690; Potency, µM (doses to about 57.5 µM), inactives show at the top dose activity change, negative = inhibition, most hits filed as inhibitors; Secreted NLuc enzyme (filtered S16 cell medium), Nano-Glo luminescence; AID 1508638; shares compounds with PMP22 txn; note: potency is the fitted concentration of half-maximal effect; % is set by controls: 0 for no effect and ±100 for the full control effect
NLuc Km counter: NanoLuc inhibition at Km substrate, PMP22 artifact check. shares compounds with PMP22 txn. secreted NLuc enzyme, coelenterazine luminescence, Km conditions. Potency, µM (highest dose often 57.5 µM), for inactives: at the top dose activity change, negative = inhibition, hits mostly inhibitors. hit rate 5% among 690; note: potency is the fitted concentration of half-maximal effect; % is set by controls: 0 for no effect and ±100 for the full control effect
FLuc counter: inhibits firefly luciferase, PMP22 counter-screen | 690 tested, under 10 active | Potency, µM (doses to about 57.5 µM), for inactives: top-dose activity, negative = inhibition, most hits filed as inhibitors | AID 1508640 | purified P. pyralis FLuc, luminescence, 10 min | shares compounds with PMP22 txn; note: % of control where 0% means no effect
S16 viab conf: confirmation of cytotoxicity in S16 Pmp22-F2sN Schwann cells (luciferase reporters placed in the Pmp22 gene) | hit rate 7% among 690 | shares compounds with PMP22 txn | Potency, µM (highest dose often 57.5 µM), for inactives: top-dose activity change, negative = viability loss, most hits filed as cytotoxic | S16 Schwann cells viability, CellTiter-Glo ATP luminescence, 24 h | AID 1508641; note: potency is the fitted concentration of half-maximal effect; % is set by controls: 0 for no effect and ±100 for the full control effect
PMP22 txn conf: confirmation of modulators of PMP22 gene transcription in S16 cells; hit rate 22% among 690; shares compounds with PMP22 txn; Potency, µM (series often up to 57.5 µM), without a hit: top-dose activity change, negative = inhibition, actives largely listed as inhibitors; AID 1508646; S16 Schwann cells Pmp22-F2sN, dual luciferase, 24 h; active = clear falling dose curves in both reporters; inconclusive = both reporters move, but less clearly or upward; inactive = either reporter flat; the % is the FLuc reporter signal; note: potency is the fitted concentration of half-maximal effect
The depositor's hits bear a star; i = inactive; ? = inconclusive; / = no result shown. Unless noted, calls come from the whole dose curve; as a rule, active = well fitted curve in the direction sought with a large enough effect; inconclusive = small, poorly fitted or top-dose-only effect, or another doubt; inactive = no such curve, though single readings can be large; an effect the other way counts as inactive or inconclusive.

SMILES	PMP22 txn	pS6 MEF inh	TSG101-PTAP inh	GALK inhibitor	S16 viability	NLuc sat counter	NLuc Km counter	FLuc counter	S16 viab conf	PMP22 txn conf
Cc1oc(-c2ccc(Cl)cc2)nc1CN1CCC(C(=O)NCCCN2CCN(c3cccc(Cl)c3)CC2)CC1	13µM*	?	i	8%	?	?	?	-9%	17µM*	10µM*
Cc1ccc(-n2c(/C=C\c3ccc(F)c(F)c3)nc3ccccc3c2=O)c(C)c1	8.9µM*	6%	i	4%	?	-3%	-3%	2%	-6%	?
CCOc1ccc(NC(=O)c2cc3c(C)nn(-c4ccccc4)c3s2)cc1	?	18µM*	i	-14%	-7%	/	/	/	/	/
Cc1ccc2oc(-c3ccc(Cl)cc3)c(O)c(=O)c2c1	?	9.3µM*	i	0%	?	/	/	/	/	/
CCCCOc1ccc(CN2C(=O)C(=O)c3cc(C)ccc32)cc1OC	8.8µM*	?	i	3%	?	-16%	-1%	-2%	-7%	?
CCOc1ccc(NC(=O)CSc2oc(-c3ccccc3)nc2S(=O)(=O)c2ccc(Cl)cc2)cc1	10µM*	?	i	6%	6%	?	?	3%	?	19µM*
CCOC(=O)c1cnc2c(ccc3ccccc32)c1Nc1ccc(N(C)C)cc1	?	?	i	3%	-15%	/	/	/	/	/
CCOc1ccc(-c2cc(C(=O)N3CCN(c4cccc(C(F)(F)F)c4)CC3)c3ccccc3n2)cc1	-81%	?	i	-6%	?	/	/	/	/	/
O=C(COc1ccc(Cl)cc1)Nc1ccc(Cl)cc1C(=O)c1ccccc1	3%	3%	i	0%	-3%	/	/	/	/	/
CCOc1ccc(NC(=O)c2cccn(Cc3cccc(Cl)c3)c2=O)cc1	-86%	?	i	2%	4%	/	/	/	/	/
O=C(NCCc1ccc(Cl)cc1)C(=O)NCC(c1cccs1)S(=O)(=O)c1cccs1 (centres undefined)	-24%	?	i	-1%	-2%	/	/	/	/	/
Cc1ccc(Cn2c(=O)n(CCCCC(=O)NCc3ccccc3Cl)c(=O)c3ccccc32)cc1	?	?	i	1%	-1%	/	/	/	/	/
